Data as given in PubChem BioAssay AID1159580 (chemical genetic matrix, 2015).
In all, about 5,500 compounds went through this assay and about 2,000 (36%) were called active. Inconclusive results (about 18%) are left out. Cut-off read from the data, not from the text of the source: active = normalized growth mostly below about 0.91 (no sharp cut-off); inconclusive = no clear call, values can overlap the other calls; inactive = mostly above about 0.92. Some of the results follow.

Experiment: chemical genetic growth profiling, strain panel (AID 1159580);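 note: tested at 20 µM; growth read once vehicle control cultures reached saturation at 30 °C; 1 = growth at the plate median or of vehicle wells; lower values mean less growth of the strain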
Conditions: S. cerevisiae deletion strains, growth OD

Measured: normalized growth

COc1c2c(c(CC=C(C)C)c3oc(=O)c(-c4ccc(O)cc4)c(O)c13)OC(C)(C)C=C2
inactive: locus YAL021C, strain ccr4, stronger effect = lower value 0.989 | locus YBR021W, strain FUR4, stronger effect = lower value 0.849 | locus YBR171W, strain sec66, stronger effect = lower value 0.989 | locus YBR229C, strain ROT2, stronger effect = lower value 0.997 | locus YBR279W, strain paf1, stronger effect = lower value 0.972 | locus YCL016C, strain dcc1, stronger effect = lower value 0.938 | locus YCR088W, strain abp1, stronger effect = lower value 0.944 | locus YDL005C, strain med2, stronger effect = lower value 0.925 | locus YDL035C, strain GPR1, stronger effect = lower value 0.861 | locus YDL040C, strain nat1, stronger effect = lower value 0.992 | locus YDL185W, strain tfp1, stronger effect = lower value 1.02 | locus YDR001C, strain nth1, stronger effect = lower value 0.989 | locus YDR069C, strain doa4, stronger effect = lower value 1.01 | locus YDR150W, strain NUM1, stronger effect = lower value 1.01 | locus YDR334W, strain swr1, stronger effect = lower value 0.99 | locus YEL037C, strain rad23, stronger effect = lower value 0.992 | locus YER016W, strain bim1, stronger effect = lower value 0.969 | locus YER110C, stronger effect = lower value 0.938 | locus YFR010W, strain ubp6, stronger effect = lower value 0.977 | locus YGL078C, strain dbp3, stronger effect = lower value 0.98 | locus YGL167C, strain pmr1, stronger effect = lower value 0.976 | locus YGL240W, strain doc1, stronger effect = lower value 0.903 | locus YGR135W, strain pre9, stronger effect = lower value 0.907 | locus YHR013C, strain ard1, stronger effect = lower value 1.03 | locus YHR027C, strain rpn1, stronger effect = lower value 0.942 | locus YIL073C, strain SPO22, stronger effect = lower value 0.963 | locus YJL092W, strain hpr5, stronger effect = lower value 0.932 | locus YJL115W, strain asf1, stronger effect = lower value 1.02 | locus YJL134W, strain LCB3, stronger effect = lower value 0.977 | locus YJL154C, strain vps35, stronger effect = lower value 0.982 | locus YJL168C, strain set2, stronger effect = lower value 0.985 | locus YKL009W, strain mrt4, stronger effect = lower value 0.925 | locus YKL068W, stronger effect = lower value 0.982 | locus YKL160W, strain elf1, stronger effect = lower value 0.95 | locus YKR026C, strain gcn3, stronger effect = lower value 0.971 | locus YKR091W, strain srl3, stronger effect = lower value 0.991 | locus YLL041C, strain sdh2, stronger effect = lower value 0.984 | locus YLR342W, strain FKS1 (second series), stronger effect = lower value 0.812 | locus YLR357W, strain rsc2, stronger effect = lower value 1.01 | locus YLR370C, strain arc18, stronger effect = lower value 0.965 | locus YLR384C, strain iki3, stronger effect = lower value 1 | locus YMR231W, strain pep5, stronger effect = lower value 0.999 | locus YNL067W, strain RPL9B, stronger effect = lower value 0.938 | locus YNL128W, strain TEP1, stronger effect = lower value 0.906 | locus YNL209W, strain ssb2, stronger effect = lower value 0.935 | locus YNL248C, strain rpa49, stronger effect = lower value 0.973 | locus YNL250W, strain rad50, stronger effect = lower value 1.05 | locus YNL271C, strain bni1, stronger effect = lower value 0.976 | locus YNL298W, strain CLA4, stronger effect = lower value 0.95 | locus YNL322C, strain KRE1 (second series), stronger effect = lower value 1.03 | locus YNR049C, strain mso1, stronger effect = lower value 0.987 | locus YOL012C, strain htz1 0.365 | locus YOR061W, strain CKA2, stronger effect = lower value 0.939 | locus YOR080W, strain dia2, stronger effect = lower value 0.946 | locus YOR106W, strain vam3, stronger effect = lower value 0.883 | locus YOR316C, strain cot1, stronger effect = lower value 0.924 | locus YPL106C, strain sse1, stronger effect = lower value 0.913 | locus YPR141C, strain kar3, stronger effect = lower value 0.977
active: locus YAL013W, strain DEP1, stronger effect = lower value 0.307 | locus YAL026C, strain drs2, stronger effect = lower value 0.87 | locus YAL030W, strain snc1, stronger effect = lower value 0.916 | locus YBL061C, strain skt5, stronger effect = lower value 0.846 | locus YBR009C, strain hhf1, stronger effect = lower value 0.656 | locus YBR023C, strain chs3, stronger effect = lower value 0.854 | locus YBR231C, strain swc5, stronger effect = lower value 0.857 | locus YCL011C, strain gbp2, stronger effect = lower value 0.759 | locus YCL029C, strain bik1, stronger effect = lower value 0.677 | locus YCL061C, strain MRC1, stronger effect = lower value 0.816 | locus YCL069W, strain vba3, stronger effect = lower value 0.812 | locus YDL074C, strain BRE1, stronger effect = lower value 0.325 | locus YDL101C, strain DUN1, stronger effect = lower value 0.862 | locus YDL192W, strain arf1, stronger effect = lower value 0.414 | locus YDR101C, strain arx1, stronger effect = lower value 0.775 | locus YDR137W, strain rgp1, stronger effect = lower value 0.819 | locus YDR159W, strain sac3, stronger effect = lower value 0.383 | locus YDR162C, strain NBP2, stronger effect = lower value 0.642 | locus YDR195W, strain ref2 0.459 | locus YDR297W, strain sur2, stronger effect = lower value 0.847 | locus YDR318W, strain mcm21, stronger effect = lower value 0.681 | locus YDR335W, strain msn5, stronger effect = lower value 0.851 | locus YDR388W, stronger effect = lower value 0.912 | locus YDR392W, strain spt3, stronger effect = lower value 0.103 | locus YDR502C, strain sam2, stronger effect = lower value 0.768 | locus YEL003W, strain gim4, stronger effect = lower value 0.766 | locus YEL061C, strain CIN8 (second series), stronger effect = lower value 0.765 | locus YER015W, strain faa2, stronger effect = lower value 0.845 | locus YER111C, strain swi4, stronger effect = lower value 0.518 | locus YER155C, strain BEM2 (second series), stronger effect = lower value 0.536 | locus YER155C, strain BEM2, stronger effect = lower value 0.277 | locus YER167W, strain BCK2, stronger effect = lower value 0.806 | locus YGL086W, strain mad1, stronger effect = lower value 0.683 | locus YGL173C, strain kem1, stronger effect = lower value 0.9 | locus YGL227W, strain vid30, stronger effect = lower value 0.765 | locus YGL248W, strain PDE1, stronger effect = lower value 0.763 | locus YGL253W, strain hxk2, stronger effect = lower value 0.838 | locus YGR078C, strain PAC10, stronger effect = lower value 0.633 | locus YGR229C, strain SMI1, stronger effect = lower value 0.409 | locus YGR252W, strain gcn5, stronger effect = lower value 0.696 | locus YHR079C, strain IRE1 (second series), stronger effect = lower value 0.868 | locus YHR094C, strain hxt1, stronger effect = lower value 0.832 | locus YHR129C, strain ARP1, stronger effect = lower value 0.61 | locus YHR142W, strain chs7, stronger effect = lower value 0.512 | locus YHR200W, strain rpn10, stronger effect = lower value 0.889 | locus YIL066C, strain RNR3, stronger effect = lower value 0.708 | locus YIL125W, strain kgd1, stronger effect = lower value 0.911 | locus YIR030C, strain dcg1, stronger effect = lower value 0.773 | locus YJL095W, strain BCK1 (second series), stronger effect = lower value 0.799 | locus YJL095W, strain BCK1, stronger effect = lower value 0.352 | locus YJL129C, strain trk1, stronger effect = lower value 0.648 | locus YJL164C, strain tpk1, stronger effect = lower value 0.747 | locus YJL166W, strain qcr8, stronger effect = lower value 0.679 | locus YJL187C, strain SWE1 (second series), stronger effect = lower value 0.837 | locus YJL187C, strain SWE1, stronger effect = lower value 0.877 | locus YKL085W, strain MDH1 (second series), stronger effect = lower value 0.909 | locus YKL085W, strain MDH1, stronger effect = lower value 0.909 | locus YKL190W, strain CNB1, stronger effect = lower value 0.851 | locus YKR001C, strain vps1, stronger effect = lower value 0.381 | locus YLL001W, strain dnm1, stronger effect = lower value 0.848 | locus YLL026W, stronger effect = lower value 0.848 | locus YLR027C, strain aat2, stronger effect = lower value 0.72 | locus YLR039C, strain RIC1, stronger effect = lower value 0.444 | locus YLR058C, strain SHM2, stronger effect = lower value 0.782 | locus YLR102C, strain apc9, stronger effect = lower value 0.847 | locus YLR221C, strain rsa3, stronger effect = lower value 0.674 | locus YLR258W, strain gsy2, stronger effect = lower value 0.824 | locus YLR262C, strain YPT6 (second series), stronger effect = lower value 0.584 | locus YLR268W, strain sec22, stronger effect = lower value 0.693 | locus YLR320W, strain mms22, stronger effect = lower value 0.65 | locus YLR342W, strain FKS1, stronger effect = lower value 0.907 | locus YLR371W, strain rom2, stronger effect = lower value 0.519 | locus YLR418C, strain cdc73, stronger effect = lower value 0.214 | locus YML016C, strain PPZ1, stronger effect = lower value 0.904 | locus YML032C, strain rad52, stronger effect = lower value 0.63 | locus YML120C, strain ndi1, stronger effect = lower value 0.467 | locus YML124C, strain tub3, stronger effect = lower value 0.858 | locus YMR058W, strain fet3, stronger effect = lower value 0.834 | locus YMR078C, strain ctf18, stronger effect = lower value 0.537 | locus YMR125W, strain sto1, stronger effect = lower value 0.866 | locus YMR129W, stronger effect = lower value 0.915 | locus YMR205C, strain PFK2, stronger effect = lower value 0.664 | locus YMR223W, strain ubp8, stronger effect = lower value 0.792 | locus YMR263W, strain SAP30, stronger effect = lower value 0.866 | locus YMR307W, strain GAS1, stronger effect = lower value 0.48 | locus YNL071W, strain lat1, stronger effect = lower value 0.484 | locus YNL233W, strain BNI4, stronger effect = lower value 0.635 | locus YNL307C, strain MCK1, stronger effect = lower value 0.24 | locus YNL322C, strain KRE1, stronger effect = lower value 0.88 | locus YNR052C, strain pop2, stronger effect = lower value 0.546 | locus YOL147C, strain pex11, stronger effect = lower value 0.481 | locus YOR001W, strain rrp6, stronger effect = lower value 0.797 | locus YOR069W, strain VPS5, stronger effect = lower value 0.896 | locus YOR070C, strain gyp1, stronger effect = lower value 0.793 | locus YOR083W, strain WHI5, stronger effect = lower value 0.876 | locus YOR136W, strain idh2, stronger effect = lower value 0.867 | locus YOR144C, strain elg1, stronger effect = lower value 0.592 | locus YOR184W, strain ser1, stronger effect = lower value 0.217 | locus YOR265W, strain rbl2, stronger effect = lower value 0.919 | locus YOR270C, strain vph1, stronger effect = lower value 0.549 | locus YOR290C, strain snf2, stronger effect = lower value 0.631 | locus YPL051W, strain arl3, stronger effect = lower value 0.787 | locus YPL078C, strain atp4, stronger effect = lower value 0.802 | locus YPL240C, strain hsp82, stronger effect = lower value 0.853 | locus YPR119W, strain clb2, stronger effect = lower value 0.735 | locus YPR163C, strain tif3, stronger effect = lower value 0.463 | locus YPR167C, strain met16, stronger effect = lower value 0.751 | strain wtn01, stronger effect = lower value 0.747
